Data on 37 compounds can be found in PubChem BioAssay AID1117283 (Broad Institute, 2014).

Entries with a potency or affinity are not part of this list. Unmarked numbers belong to inactive results.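 How the source made its calls: active means fluorescent signal decreased by at least 40%; inconclusive means no clear call, values can overlap the other calls; inactive means the rest, including activity opposite to the expected direction.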

A short description of the test: fibronectin fibrillogenesis inhibitors in fibroblasts, dose response, AH1F cells, Alexa488-fibronectin fluorescence, cherry-pick, set 2 (AID 1117283).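 Further: AH1F fibroblasts given Alexa488-labelled fibronectin at 24 nM final.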 The note with it: Alexa488-fibronectin deposition fluorescence, overnight; series mostly up to 35 µM; activity change, negative = inhibition: at the top concentration.
As to `O=C(Nc1ccccc1F)N1C[C@@H]2[C@H](c3ccccc31)[C@H](CO)N2C(=O)C1CCOCC1`, the “activity change, negative = inhibition” value was 4.14%. Consider `O=C(c1cccnc1)N1C[C@H]2[C@@H](c3ccccc31)[C@H](CO)N2CC1CCCC1`, for which the “activity change, negative = inhibition” value was 8.16%. With `CO[C@@H]1CN(C)C(=O)c2cc(NC(=O)Nc3ccc(Cl)c(Cl)c3)ccc2OC[C@@H](C)NC[C@@H]1C`, the “activity change, negative = inhibition” value is 0.023%. On to `COCC(=O)Nc1ccc2c(c1)C(=O)N(C)[C@H]1CC[C@@H](CC(=O)NCc3ccccc3Cl)O[C@H]1CO2`, for which the “activity change, negative = inhibition” value is 8.86%. With `Cc1ccc(S(=O)(=O)N2CC[C@@H]3[C@H](CO)Nc4ccc(-c5cccc(C(=O)N(C)C)c5)cc4[C@@H]32)cc1`, the “activity change, negative = inhibition” value was 1.14%.

As for `C[C@@H]1CN([C@@H](C)CO)C(=O)c2cc(NC(=O)CCCN(C)C)ccc2O[C@H]1CN(C)Cc1ccc(-c2ccccc2)cc1`, the “activity change, negative = inhibition” value was 2.11%. Take `CO[C@H]1CN(C)C(=O)c2ccc(NC(=O)Nc3ccc(Cl)c(Cl)c3)cc2OC[C@H](C)NC[C@H]1C`: the “activity change, negative = inhibition” value was -3.99%. For `O=C(Nc1ccccc1F)N1C[C@@H]2[C@H](c3ccccc31)[C@@H](CO)N2C(=O)C1CC1`, the “activity change, negative = inhibition” value is 0.595%.

On to `COC(=O)C[C@@H]1CC[C@H]2[C@H](COc3ccc(NC(=O)Cc4cccs4)cc3C(=O)N2C)O1`, for which the “activity change, negative = inhibition” value was -4.43% [at 30 µM].

With `C[C@H](CO)N1C[C@H](C)[C@H](CN(C)Cc2ccc(-c3ccccc3)cc2)Oc2ccc(NC(=O)CCCN(C)C)cc2C1=O`, the “activity change, negative = inhibition” value is 8.61%. For `COc1ccccc1CNc1nc(NCc2cnc(C)cn2)c2sccc2n1`, the “activity change, negative = inhibition” value is 6.67%. For `CO[C@H]1CN(C)C(=O)c2cc(NC(=O)Nc3cc(Cl)cc(Cl)c3)ccc2OC[C@@H](C)NC[C@H]1C`, the “activity change, negative = inhibition” value is 1.09%. In the case of `O=S(=O)(c1ccccc1F)N1CC[C@@H]2[C@H]1c1cc(-c3cccc(F)c3)ccc1N[C@@H]2CO`, the “activity change, negative = inhibition” value is 2.9%.

In the case of `C[C@@H]1CN([C@H](C)CO)C(=O)c2cc(-c3ccccc3)cnc2O[C@H]1CN(C)C(=O)c1cccc(F)c1`, the “activity change, negative = inhibition” value is 14.2%. With `CN(C)C(=O)c1ccc(-c2ccc3c(c2)[C@@H]2[C@@H](CCN2C(=O)c2ccc(F)cc2)[C@@H](CO)N3C)cc1`, the “activity change, negative = inhibition” value is -0.065%. Turning to `CN(C)c1ccc(-c2ccnc3c2CC(C)(C(=O)NCC2CC2)O3)cc1` (configuration not stated), the “activity change, negative = inhibition” value was 10.7%. For the compound `Cc1ccc(N(CC(=O)NCc2ccco2)S(=O)(=O)c2ccccc2)cc1`, the “activity change, negative = inhibition” value was -11.7%.

Take `C[C@@H]1CN([C@@H](C)CO)C(=O)c2cc(-c3ccccc3)cnc2O[C@H]1CN(C)Cc1ccccc1`: the “activity change, negative = inhibition” value is 6.85%.

On to `Nc1c(C(=O)NCc2ccco2)nnn1Cc1ccccc1`, for which the “activity change, negative = inhibition” value is 1.35%. In the case of `COc1cccc(-c2ccc3c(c2)[C@@H]2[C@@H](CCN2S(=O)(=O)c2cccc(OC)c2)[C@H](CO)N3)c1`, the “activity change, negative = inhibition” value was -8.42%. Turning to `CC1OC(CC(=O)O)CC2=C1C(=O)c1c(O)cccc1C2=O` (configuration not stated), the “activity change, negative = inhibition” value was -5.61%. For `O=S(=O)(c1cccc(F)c1)N1CC[C@@H]2[C@H]1c1cc(-c3cccc(F)c3)ccc1N[C@@H]2CO`, the “activity change, negative = inhibition” value is -11.1%. Consider `O=C(CN1CCCC1)Nc1ccc(Oc2ccc(NC(=O)CN3CCCC3)cc2)cc1`, for which the “activity change, negative = inhibition” value was 4.45%.

For `CO[C@H]1CN(C)C(=O)c2cc(NC(=O)Nc3ccc(Cl)c(Cl)c3)ccc2OC[C@@H](C)NC[C@H]1C`, the “activity change, negative = inhibition” value is 6.57%. On to `N#Cc1ccc(-c2ccc3c(c2)[C@@H]2[C@@H](CCN2S(=O)(=O)c2cccc(F)c2)[C@H](CO)N3)cc1`, for which the “activity change, negative = inhibition” value was -5.91%. Regarding `Cc1ccc([N+](=O)[O-])cc1NC(=O)CN(C(=O)c1ccccc1Cl)C1CCCCC1`, the “activity change, negative = inhibition” value was -2.21%. In the case of `COC(=O)C[C@H]1CC[C@@H]2[C@@H](COc3ccc(NC(=O)Cc4cccs4)cc3C(=O)N2C)O1` it was 4.16%; in that of `CO[C@H]1CN(C)C(=O)c2cc(NC(C)=O)ccc2OC[C@@H](C)N(C(=O)CN2CCOCC2)C[C@H]1C`, 1.65%; in that of `C[C@H](O)C#Cc1ccc2c(c1)O[C@H](CN(C)C)[C@@H](C)CN([C@H](C)CO)S2(=O)=O`, -7.32%.

As to `CCOc1cccc(C(=O)Nc2ccc(N(CC)CC)cc2)c1`, the “activity change, negative = inhibition” value is 1.45%. `C[C@@H]1CN([C@@H](C)CO)C(=O)c2cccc(NC(=O)Nc3ccc(C(F)(F)F)cc3)c2O[C@@H]1CN(C)C(=O)Nc1cccc2ccccc12`: the “activity change, negative = inhibition” value is 5.92%. Regarding `CO[C@H]1CN(C)C(=O)c2ccc(NC(=O)c3ccc(-c4ccccc4)cc3)cc2OC[C@H](C)NC[C@H]1C`, the “activity change, negative = inhibition” value is 4.53%.

`C[C@@H]1CN([C@@H](C)CO)C(=O)c2cc(NC(=O)C3CCCCC3)ccc2O[C@@H]1CN(C)Cc1ccc(-c2ccccc2)cc1`: the “activity change, negative = inhibition” value is -14.2%. As for `CC(C)C(=O)Nc1ccc2c(c1)C(=O)N(C)[C@@H]1CC[C@H](CC(=O)O)O[C@@H]1CO2`, the “activity change, negative = inhibition” value is 7.63%. `C[C@H](CO)N1C[C@H](C)[C@H](CN(C)C(=O)Nc2cccc3ccccc23)Oc2c(NC(=O)Nc3ccc(C(F)(F)F)cc3)cccc2C1=O`: the “activity change, negative = inhibition” value was 8.48%. Consider `CS(=O)(=O)N1CCN(c2ccc(NC(=O)c3ccc([N+](=O)[O-])o3)cc2)CC1`, for which the “activity change, negative = inhibition” value was 3.37%. The same measure for `CCOC(=O)c1cnc(SCc2nc(N)nc(Nc3ccc(OC)cc3)n2)nc1N`: 3.31%.
